This passage reports binding signal results from PMC7862700, “An all-to-all approach to the identification of sequence-specific readers for epigenetic DNA modifications on cytosine”.

Holding throughout (assay): DAPPL (digital affinity profiling via proximity ligation, sequencing); 10 mM Tris-HCl pH 7.5, 50 mM NaCl, 1 mM DTT, 4% glycerol, room temperature, 30 min; GST-TFs on glutathione beads, 16-mer random dsDNA library, 0.1% formaldehyde crosslink after washing; high values mean tight binding
One experiment addresses T1, FLI1 (Homo sapiens, UniProt Q01543 1-452).
T1 sequence: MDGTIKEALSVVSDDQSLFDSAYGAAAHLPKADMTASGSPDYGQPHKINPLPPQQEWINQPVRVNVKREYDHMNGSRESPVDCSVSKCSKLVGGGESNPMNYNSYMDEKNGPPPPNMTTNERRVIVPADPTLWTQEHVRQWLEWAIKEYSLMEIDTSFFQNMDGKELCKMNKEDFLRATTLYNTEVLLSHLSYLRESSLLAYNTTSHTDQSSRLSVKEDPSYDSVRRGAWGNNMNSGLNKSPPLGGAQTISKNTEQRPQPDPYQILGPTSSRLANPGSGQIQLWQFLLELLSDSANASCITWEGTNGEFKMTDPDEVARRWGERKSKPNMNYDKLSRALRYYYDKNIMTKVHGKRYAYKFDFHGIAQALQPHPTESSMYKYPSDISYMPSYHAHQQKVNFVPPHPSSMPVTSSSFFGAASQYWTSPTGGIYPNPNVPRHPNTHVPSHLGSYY
The note with it: protein: recombinant; tags: N-terminal GST; dsDNA, one strand shown. The method in brief: (§1)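 Human transcription factors were made in yeast as GST fusions, captured on glutathione beads and barcoded with DNA. With a tag-only sample included, the pool was incubated with 200 nmole of a random double-stranded 16-mer DNA library in Tris/NaCl/DTT/glycerol buffer at room temperature for 30 min, then crosslinked with 0.1% formaldehyde after washing, ligated by proximity, amplified and sequenced. For binding signal, each hexamer's read frequency for a factor is divided by its frequency for the tag-only sample.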

In a further experiment the target is T2, ELK1 (Homo sapiens, UniProt P19419 1-428).
T2 sequence: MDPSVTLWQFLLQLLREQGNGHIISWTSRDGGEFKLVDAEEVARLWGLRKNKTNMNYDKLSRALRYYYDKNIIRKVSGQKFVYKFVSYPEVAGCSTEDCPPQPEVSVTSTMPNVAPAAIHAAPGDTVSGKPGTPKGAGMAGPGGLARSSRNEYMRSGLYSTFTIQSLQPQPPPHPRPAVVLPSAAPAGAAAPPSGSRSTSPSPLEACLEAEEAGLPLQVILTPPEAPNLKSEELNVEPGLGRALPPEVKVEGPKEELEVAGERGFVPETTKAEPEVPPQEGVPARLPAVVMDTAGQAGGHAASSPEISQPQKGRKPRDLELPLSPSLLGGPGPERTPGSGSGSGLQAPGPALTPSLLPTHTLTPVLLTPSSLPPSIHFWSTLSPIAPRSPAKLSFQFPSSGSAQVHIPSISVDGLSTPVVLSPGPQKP
The note with it: protein: recombinant; tags: N-terminal GST; dsDNA, one strand shown. The method in brief: as §1

In the next experiment the target is T3, GABPA (Homo sapiens, UniProt Q06546 1-454).
T3 sequence: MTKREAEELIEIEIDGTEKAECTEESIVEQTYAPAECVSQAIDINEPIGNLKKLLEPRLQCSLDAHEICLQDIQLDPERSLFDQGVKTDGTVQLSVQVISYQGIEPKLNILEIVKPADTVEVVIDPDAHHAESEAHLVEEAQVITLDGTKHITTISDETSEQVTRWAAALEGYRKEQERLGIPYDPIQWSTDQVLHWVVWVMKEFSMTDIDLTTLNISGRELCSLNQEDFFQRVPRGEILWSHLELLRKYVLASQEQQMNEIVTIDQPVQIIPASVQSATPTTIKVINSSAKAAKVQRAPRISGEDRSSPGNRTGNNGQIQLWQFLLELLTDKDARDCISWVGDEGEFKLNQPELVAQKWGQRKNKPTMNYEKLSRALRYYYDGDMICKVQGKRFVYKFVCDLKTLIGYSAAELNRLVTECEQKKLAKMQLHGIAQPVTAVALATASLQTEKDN
The note with it: protein: recombinant; tags: N-terminal GST; dsDNA, one strand shown. The method in brief: as §1

The target of a further experiment is T4, ERG (Homo sapiens, UniProt P11308 1-479).
T4 sequence: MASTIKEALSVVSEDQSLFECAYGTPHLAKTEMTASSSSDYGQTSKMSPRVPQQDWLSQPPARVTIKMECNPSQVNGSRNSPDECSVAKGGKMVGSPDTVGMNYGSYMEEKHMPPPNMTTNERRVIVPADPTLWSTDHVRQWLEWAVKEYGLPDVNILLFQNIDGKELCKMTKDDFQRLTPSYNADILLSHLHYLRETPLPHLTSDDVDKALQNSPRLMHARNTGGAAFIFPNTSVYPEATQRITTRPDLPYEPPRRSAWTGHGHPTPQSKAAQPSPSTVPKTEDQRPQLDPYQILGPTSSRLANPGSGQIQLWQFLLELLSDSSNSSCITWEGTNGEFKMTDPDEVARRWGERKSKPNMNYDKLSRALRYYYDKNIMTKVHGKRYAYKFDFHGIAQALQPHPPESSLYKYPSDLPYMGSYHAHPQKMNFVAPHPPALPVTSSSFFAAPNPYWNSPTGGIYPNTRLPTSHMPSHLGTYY
The note with it: protein: recombinant; tags: N-terminal GST; dsDNA, one strand shown. Put shortly:
as §1

A further experiment concerns the target ELF1 (Homo sapiens, UniProt P32519 1-619). The conditions noted are these: protein: recombinant; tags: N-terminal GST; dsDNA, one strand shown. The method in brief:
as §1

The next experiment addresses T5, EHF (Homo sapiens, UniProt Q9NZC4 1-300).
T5 sequence: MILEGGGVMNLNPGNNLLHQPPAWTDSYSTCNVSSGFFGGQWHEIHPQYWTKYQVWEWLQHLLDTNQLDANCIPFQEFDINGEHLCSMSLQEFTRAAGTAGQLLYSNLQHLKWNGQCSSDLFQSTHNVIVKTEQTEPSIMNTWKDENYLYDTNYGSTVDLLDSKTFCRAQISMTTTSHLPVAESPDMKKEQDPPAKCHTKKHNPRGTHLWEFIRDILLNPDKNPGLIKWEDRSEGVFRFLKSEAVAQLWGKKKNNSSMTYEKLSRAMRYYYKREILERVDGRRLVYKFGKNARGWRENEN
The conditions noted are these: protein: recombinant; tags: N-terminal GST; dsDNA, one strand shown. Put shortly:
as §1

Another experiment concerns the target SPI1 (Homo sapiens, UniProt P17947 1-270). The note with it: protein: recombinant; tags: N-terminal GST; dsDNA, one strand shown. The method in brief:
as §1

Another experiment concerns the target SPIB (Homo sapiens, UniProt Q01892 1-262). The note with it: protein: recombinant; tags: N-terminal GST; dsDNA, one strand shown. Put shortly:
as §1

The target in another experiment is T6, ELK3 (Homo sapiens, UniProt P41970 1-407).
T6 sequence: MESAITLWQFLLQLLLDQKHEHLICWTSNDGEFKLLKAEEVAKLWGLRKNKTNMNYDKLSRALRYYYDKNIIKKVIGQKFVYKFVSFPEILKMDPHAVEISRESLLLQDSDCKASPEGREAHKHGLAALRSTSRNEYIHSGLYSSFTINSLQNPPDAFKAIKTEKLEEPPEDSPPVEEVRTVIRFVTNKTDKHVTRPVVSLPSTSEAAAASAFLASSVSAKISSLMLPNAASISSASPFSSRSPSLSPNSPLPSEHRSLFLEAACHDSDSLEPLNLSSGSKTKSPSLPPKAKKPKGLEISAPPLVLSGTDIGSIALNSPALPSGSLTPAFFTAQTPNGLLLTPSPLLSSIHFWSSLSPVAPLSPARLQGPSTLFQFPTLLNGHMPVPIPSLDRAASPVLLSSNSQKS
The conditions noted are these: protein: recombinant; tags: N-terminal GST; dsDNA, one strand shown. Put shortly:
as §1

The target in another experiment is T7, FEV (Homo sapiens, UniProt Q99581 1-238).
T7 sequence: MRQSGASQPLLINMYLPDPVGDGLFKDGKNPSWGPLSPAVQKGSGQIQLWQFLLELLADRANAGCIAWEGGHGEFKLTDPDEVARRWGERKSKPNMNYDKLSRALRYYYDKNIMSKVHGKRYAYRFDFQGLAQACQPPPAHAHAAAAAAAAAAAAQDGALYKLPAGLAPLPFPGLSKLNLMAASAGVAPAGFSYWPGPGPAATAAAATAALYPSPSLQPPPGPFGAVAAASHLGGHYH
The conditions noted are these: protein: recombinant; tags: N-terminal GST; dsDNA, one strand shown. The method in brief: as §1

In a further experiment the target is ETV5 (Homo sapiens, UniProt P41161 1-510). The note with it: protein: recombinant; tags: N-terminal GST; dsDNA, one strand shown. Put shortly:
as §1

The target of the next experiment is HSF1 (Homo sapiens, UniProt Q00613 1-529). The conditions noted are these: protein: recombinant; tags: N-terminal GST; chain copies: 3; dsDNA, one strand shown. Put shortly:
as §1

A further experiment has as its target T8, SPIC (Homo sapiens, UniProt Q8N5J4 1-248).
T8 sequence: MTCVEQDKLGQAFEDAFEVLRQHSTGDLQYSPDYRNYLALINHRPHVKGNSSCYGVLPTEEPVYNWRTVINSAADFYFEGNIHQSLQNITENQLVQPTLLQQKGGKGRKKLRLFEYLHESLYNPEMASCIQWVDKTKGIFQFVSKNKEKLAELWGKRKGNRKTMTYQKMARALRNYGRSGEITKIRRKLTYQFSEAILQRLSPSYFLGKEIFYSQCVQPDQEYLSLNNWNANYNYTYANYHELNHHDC
The conditions noted are these: protein: recombinant; tags: N-terminal GST; dsDNA, one strand shown. The method in brief: as §1

The target of a further experiment is ELF4 (Homo sapiens, UniProt Q99607 1-663). The note with it: protein: recombinant; tags: N-terminal GST; dsDNA, one strand shown. The method in brief: as §1
Sequence of ELF4 (Q99607 whole entry): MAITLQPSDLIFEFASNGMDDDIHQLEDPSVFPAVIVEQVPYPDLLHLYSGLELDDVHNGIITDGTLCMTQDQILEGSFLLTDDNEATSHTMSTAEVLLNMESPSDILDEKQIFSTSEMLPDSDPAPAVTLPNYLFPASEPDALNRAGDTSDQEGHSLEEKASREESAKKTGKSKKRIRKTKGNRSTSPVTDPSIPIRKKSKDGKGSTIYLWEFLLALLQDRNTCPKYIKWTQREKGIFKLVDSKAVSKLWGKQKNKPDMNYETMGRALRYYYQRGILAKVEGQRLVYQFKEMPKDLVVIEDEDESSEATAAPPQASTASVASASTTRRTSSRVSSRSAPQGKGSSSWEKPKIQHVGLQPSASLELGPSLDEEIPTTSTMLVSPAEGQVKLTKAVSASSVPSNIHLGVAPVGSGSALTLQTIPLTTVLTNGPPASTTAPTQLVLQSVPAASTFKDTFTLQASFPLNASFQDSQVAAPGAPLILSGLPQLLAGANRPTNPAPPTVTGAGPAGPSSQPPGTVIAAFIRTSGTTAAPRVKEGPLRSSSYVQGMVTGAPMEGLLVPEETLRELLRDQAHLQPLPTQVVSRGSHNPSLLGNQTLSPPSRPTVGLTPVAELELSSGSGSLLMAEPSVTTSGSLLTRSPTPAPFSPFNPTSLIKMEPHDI
A further experiment addresses T9, ELK4 (Homo sapiens, UniProt P28324-2 1-405).
T9 sequence: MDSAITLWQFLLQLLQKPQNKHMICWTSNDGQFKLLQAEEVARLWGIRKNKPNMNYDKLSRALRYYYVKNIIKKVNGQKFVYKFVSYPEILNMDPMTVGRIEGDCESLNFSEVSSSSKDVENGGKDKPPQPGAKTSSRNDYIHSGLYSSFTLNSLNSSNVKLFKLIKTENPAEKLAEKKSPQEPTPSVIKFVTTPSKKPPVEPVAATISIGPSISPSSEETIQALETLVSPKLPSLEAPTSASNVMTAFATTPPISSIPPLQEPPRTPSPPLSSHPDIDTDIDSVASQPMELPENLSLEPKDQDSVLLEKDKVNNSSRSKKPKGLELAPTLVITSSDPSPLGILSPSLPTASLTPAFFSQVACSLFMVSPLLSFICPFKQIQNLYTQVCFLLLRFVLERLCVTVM
The note with it: protein: recombinant; tags: N-terminal GST; dsDNA, one strand shown. Put shortly:
as §1

For the next experiment, the target named is T10, ETV2 (Homo sapiens, UniProt O00321 1-342).
T10 sequence: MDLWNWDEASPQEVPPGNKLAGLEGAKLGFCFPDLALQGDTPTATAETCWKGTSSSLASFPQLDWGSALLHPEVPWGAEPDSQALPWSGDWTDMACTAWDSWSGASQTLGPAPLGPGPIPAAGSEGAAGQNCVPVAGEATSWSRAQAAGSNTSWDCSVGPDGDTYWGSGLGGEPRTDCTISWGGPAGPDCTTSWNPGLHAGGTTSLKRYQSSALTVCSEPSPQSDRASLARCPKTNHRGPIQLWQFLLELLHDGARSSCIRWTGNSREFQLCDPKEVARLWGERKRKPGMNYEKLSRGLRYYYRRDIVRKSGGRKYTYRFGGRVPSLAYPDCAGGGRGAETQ
The conditions noted are these: protein: recombinant; tags: N-terminal GST; dsDNA, one strand shown. The method in brief: as §1

The target of the next experiment is T11, ELF3 (Homo sapiens, UniProt P78545 1-371).
T11 sequence: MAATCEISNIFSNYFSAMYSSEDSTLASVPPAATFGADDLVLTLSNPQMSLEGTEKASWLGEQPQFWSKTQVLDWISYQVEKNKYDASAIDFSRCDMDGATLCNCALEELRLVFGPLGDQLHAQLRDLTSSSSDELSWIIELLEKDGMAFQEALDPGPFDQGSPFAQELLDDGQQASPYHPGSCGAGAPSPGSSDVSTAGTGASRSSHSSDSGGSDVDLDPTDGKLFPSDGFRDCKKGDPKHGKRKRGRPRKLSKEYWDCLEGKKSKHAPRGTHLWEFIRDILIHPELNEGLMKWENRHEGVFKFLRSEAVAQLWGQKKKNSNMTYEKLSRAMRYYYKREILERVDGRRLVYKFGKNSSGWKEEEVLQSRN
The note with it: protein: recombinant; tags: N-terminal GST; dsDNA, one strand shown. The method in brief:
as §1

A further experiment has as its target CRX (Homo sapiens, UniProt O43186 1-299). The note with it: protein: recombinant; tags: N-terminal GST; dsDNA, one strand shown. Put shortly:
as §1

For a further experiment, the target named is ETV1 (Homo sapiens, UniProt P50549 1-477). The note with it: protein: recombinant; tags: N-terminal GST; dsDNA, one strand shown. Put shortly:
as §1

Sequence of CRX (O43186 whole entry): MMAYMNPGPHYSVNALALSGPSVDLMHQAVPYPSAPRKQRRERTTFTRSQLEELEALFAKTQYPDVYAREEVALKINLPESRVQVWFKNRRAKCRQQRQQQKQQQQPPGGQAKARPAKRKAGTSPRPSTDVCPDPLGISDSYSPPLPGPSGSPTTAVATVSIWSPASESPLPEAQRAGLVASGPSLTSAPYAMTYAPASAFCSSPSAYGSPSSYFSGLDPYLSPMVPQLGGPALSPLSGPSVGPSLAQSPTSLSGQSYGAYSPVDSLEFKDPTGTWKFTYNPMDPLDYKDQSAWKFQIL
Sequence of HSF1 (Q00613 whole entry): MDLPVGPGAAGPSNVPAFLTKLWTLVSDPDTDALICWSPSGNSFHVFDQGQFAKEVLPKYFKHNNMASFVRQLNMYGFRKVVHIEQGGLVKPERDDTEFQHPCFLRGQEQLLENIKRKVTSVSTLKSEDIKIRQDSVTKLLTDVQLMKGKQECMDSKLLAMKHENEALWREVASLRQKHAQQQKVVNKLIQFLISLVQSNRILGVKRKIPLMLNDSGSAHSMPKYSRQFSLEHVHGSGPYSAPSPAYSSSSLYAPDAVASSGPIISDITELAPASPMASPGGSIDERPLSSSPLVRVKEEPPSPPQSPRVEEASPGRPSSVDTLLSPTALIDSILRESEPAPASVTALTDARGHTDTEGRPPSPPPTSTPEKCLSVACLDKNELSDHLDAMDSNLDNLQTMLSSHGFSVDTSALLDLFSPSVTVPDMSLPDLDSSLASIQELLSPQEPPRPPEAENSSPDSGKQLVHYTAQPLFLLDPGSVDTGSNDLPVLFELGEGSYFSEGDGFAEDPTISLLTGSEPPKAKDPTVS
Sequence of ETV5 (P41161 whole entry): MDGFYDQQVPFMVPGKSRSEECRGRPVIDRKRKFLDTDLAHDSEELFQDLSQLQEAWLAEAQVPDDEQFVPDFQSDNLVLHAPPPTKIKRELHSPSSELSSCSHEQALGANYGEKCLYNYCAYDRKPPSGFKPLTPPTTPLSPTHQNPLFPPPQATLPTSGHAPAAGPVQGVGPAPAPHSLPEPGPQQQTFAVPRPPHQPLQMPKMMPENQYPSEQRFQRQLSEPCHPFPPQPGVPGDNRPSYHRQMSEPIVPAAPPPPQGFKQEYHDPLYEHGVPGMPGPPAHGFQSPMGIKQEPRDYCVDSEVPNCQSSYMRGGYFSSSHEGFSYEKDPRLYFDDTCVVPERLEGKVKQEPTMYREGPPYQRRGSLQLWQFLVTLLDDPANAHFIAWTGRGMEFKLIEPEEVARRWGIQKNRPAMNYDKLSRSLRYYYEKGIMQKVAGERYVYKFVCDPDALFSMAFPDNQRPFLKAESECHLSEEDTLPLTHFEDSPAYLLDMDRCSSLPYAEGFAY
Sequence of ETV1 (P50549 whole entry): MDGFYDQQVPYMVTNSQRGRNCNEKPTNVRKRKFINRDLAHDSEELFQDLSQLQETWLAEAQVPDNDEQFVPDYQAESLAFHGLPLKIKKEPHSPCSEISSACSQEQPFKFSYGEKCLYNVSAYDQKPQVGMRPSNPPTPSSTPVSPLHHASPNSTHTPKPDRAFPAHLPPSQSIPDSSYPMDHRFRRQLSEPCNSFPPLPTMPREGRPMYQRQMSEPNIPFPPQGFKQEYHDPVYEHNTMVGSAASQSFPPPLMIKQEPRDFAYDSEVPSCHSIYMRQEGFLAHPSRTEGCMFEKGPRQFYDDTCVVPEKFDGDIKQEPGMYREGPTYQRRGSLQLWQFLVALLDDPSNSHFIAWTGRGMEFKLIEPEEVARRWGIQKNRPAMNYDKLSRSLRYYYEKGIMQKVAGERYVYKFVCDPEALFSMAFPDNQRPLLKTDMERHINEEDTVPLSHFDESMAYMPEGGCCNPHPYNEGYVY
Sequence of ELF1 (P32519 whole entry): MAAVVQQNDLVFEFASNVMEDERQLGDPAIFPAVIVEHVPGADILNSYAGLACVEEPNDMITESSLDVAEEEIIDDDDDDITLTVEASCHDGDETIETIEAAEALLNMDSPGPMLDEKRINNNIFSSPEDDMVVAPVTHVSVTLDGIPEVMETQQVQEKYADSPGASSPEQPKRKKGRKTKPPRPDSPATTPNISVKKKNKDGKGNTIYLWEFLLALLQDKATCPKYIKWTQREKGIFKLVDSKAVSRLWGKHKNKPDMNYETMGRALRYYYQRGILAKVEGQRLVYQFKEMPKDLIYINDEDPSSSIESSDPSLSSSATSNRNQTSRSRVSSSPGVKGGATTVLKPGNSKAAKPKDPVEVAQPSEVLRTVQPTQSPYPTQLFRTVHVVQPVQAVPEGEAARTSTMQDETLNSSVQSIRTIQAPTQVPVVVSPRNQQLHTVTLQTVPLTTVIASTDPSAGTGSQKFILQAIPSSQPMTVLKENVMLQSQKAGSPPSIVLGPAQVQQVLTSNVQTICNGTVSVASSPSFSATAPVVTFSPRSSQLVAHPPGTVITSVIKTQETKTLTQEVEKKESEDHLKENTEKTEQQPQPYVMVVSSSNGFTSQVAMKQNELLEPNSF
Sequence of SPIB (Q01892 whole entry): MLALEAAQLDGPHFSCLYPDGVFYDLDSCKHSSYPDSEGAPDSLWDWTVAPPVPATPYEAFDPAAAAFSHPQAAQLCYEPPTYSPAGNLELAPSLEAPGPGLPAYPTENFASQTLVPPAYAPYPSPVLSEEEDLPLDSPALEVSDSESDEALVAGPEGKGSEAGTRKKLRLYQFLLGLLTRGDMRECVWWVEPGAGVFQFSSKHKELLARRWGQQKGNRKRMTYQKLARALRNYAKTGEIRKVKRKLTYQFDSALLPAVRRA

As for GCAAAT, the binding signal is 1.05 fold enrichment (6-mer frequency, TF over GST control) in the experiment with FLI1; 1.04 fold enrichment (6-mer frequency, TF over GST control) with ELK1; 1.04 fold enrichment (6-mer frequency, TF over GST control) with GABPA; 1.18 fold enrichment (6-mer frequency, TF over GST control) with ERG; 1.11 fold enrichment (6-mer frequency, TF over GST control) with ELF1; 1.03 fold enrichment (6-mer frequency, TF over GST control) in the experiment with EHF. In addition, the binding signal was 1.02 fold enrichment (6-mer frequency, TF over GST control) with SPI1; 1.14 fold enrichment (6-mer frequency, TF over GST control) with SPIB; 1.01 fold enrichment (6-mer frequency, TF over GST control) with ELK3; 1.08 fold enrichment (6-mer frequency, TF over GST control) with FEV; 1.1 fold enrichment (6-mer frequency, TF over GST control) in the experiment with ETV5; 1.08 fold enrichment (6-mer frequency, TF over GST control) with HSF1. The binding signal with SPIC was 1.17 fold enrichment (6-mer frequency, TF over GST control); with ELF4 it was 1.04 fold enrichment (6-mer frequency, TF over GST control); with ELK4, 1.02 fold enrichment (6-mer frequency, TF over GST control); with ETV2, 1.06 fold enrichment (6-mer frequency, TF over GST control); with ELF3, 1.17 fold enrichment (6-mer frequency, TF over GST control); in the experiment with CRX, 1.08 fold enrichment (6-mer frequency, TF over GST control). In the experiment with ETV1, the binding signal was 1.11 fold enrichment (6-mer frequency, TF over GST control).
